Source: the supplement of paper PMC11732987, “Enantioselective OTUD7B fragment discovery through chemoproteomics screening and high-throughput optimisation” (Communications Chemistry, 2025)

Tests used:
Experiment in all cases: log2 ratio of Biotin-Ahx-Ub-VS probe labelling (fragment/DMSO); higher = less target engagement (more negative = stronger competition), active = hit call of the paper (q ≤ 0.05, log2 ratio ≤ -1)
Settings in all cases: compound concentration: 200 uM; treatment time: 3 h
ALG13 = target: T1, ALG13 (UniProt Q9NP73)
T1 sequence (whole entry): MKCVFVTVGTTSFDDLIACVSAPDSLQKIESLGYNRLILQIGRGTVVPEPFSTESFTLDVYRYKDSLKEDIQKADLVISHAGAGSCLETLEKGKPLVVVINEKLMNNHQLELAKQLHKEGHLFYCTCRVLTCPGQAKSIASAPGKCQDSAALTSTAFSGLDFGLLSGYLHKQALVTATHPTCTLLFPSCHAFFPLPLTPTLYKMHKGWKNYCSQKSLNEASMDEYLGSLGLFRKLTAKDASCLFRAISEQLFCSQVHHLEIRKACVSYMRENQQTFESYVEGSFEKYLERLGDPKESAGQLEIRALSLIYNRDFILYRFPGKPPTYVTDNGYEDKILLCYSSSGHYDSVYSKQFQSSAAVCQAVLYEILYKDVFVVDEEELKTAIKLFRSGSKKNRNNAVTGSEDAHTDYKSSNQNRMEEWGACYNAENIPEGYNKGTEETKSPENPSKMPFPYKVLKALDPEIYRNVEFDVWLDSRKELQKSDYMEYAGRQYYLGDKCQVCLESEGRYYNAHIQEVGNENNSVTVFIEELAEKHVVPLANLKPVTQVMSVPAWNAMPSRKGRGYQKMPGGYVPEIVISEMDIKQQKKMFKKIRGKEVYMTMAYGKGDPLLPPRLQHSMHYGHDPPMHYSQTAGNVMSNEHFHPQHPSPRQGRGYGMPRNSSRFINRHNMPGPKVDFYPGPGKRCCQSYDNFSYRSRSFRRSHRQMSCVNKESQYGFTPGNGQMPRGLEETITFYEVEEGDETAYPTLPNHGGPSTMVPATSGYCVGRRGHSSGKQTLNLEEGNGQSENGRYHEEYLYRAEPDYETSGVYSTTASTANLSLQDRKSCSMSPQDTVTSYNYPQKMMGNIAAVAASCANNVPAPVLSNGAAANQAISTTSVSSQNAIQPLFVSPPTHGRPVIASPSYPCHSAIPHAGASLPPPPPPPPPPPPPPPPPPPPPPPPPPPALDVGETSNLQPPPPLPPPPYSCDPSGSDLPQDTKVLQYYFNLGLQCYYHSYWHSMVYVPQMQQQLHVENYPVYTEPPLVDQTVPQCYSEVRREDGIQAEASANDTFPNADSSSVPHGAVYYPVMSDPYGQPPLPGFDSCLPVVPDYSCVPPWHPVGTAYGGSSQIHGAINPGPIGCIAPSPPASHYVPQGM
Outline: (§1)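 Fragment (200 µM) or vehicle was incubated for 3 h with triplicate HEK293T lysate samples of 495 µg, which were then treated with Biotin-Ahx-Ub-VS at 0.5 µM final for 1 h. Labelled DUBs were enriched on NeutrAvidin, digested with LysC and trypsin, and analysed by diaPASEF LC-MS/MS. Values are average log2 fragment/vehicle ratios from an unpaired t-test on global-median-normalised Spectronaut label-free quantities, using proteins with ≥2 unique peptides.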

ATXN3 = ATXN3 (UniProt P54252)
Outline: as §1

BAP1 = target: T2, BAP1 (UniProt Q92560)
T2 sequence (whole entry): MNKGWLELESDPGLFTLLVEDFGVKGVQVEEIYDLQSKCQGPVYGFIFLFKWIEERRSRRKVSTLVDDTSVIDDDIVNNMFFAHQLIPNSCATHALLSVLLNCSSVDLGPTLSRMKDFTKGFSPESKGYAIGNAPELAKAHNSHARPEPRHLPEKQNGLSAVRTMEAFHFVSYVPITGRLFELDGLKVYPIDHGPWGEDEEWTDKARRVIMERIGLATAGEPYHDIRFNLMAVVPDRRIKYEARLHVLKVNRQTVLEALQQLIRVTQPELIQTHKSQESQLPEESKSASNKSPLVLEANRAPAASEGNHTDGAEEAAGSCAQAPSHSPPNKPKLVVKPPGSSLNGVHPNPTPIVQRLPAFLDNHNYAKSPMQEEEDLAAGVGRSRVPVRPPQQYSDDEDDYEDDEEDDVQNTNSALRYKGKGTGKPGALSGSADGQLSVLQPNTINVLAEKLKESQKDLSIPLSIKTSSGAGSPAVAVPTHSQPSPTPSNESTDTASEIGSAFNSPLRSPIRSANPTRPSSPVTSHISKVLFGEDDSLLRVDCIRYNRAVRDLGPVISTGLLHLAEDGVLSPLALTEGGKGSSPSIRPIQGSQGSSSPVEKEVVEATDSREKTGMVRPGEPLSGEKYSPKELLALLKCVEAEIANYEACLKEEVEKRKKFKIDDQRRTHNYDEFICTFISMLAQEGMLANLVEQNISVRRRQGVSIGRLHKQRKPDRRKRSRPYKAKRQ
Outline: as §1

EIF3F = EIF3F (UniProt O00303)
Outline: as §1

EIF3H = EIF3H (UniProt O15372)
Outline: as §1

FAM105A = target: T3, FAM105A (UniProt Q9NUU6)
T3 sequence (whole entry): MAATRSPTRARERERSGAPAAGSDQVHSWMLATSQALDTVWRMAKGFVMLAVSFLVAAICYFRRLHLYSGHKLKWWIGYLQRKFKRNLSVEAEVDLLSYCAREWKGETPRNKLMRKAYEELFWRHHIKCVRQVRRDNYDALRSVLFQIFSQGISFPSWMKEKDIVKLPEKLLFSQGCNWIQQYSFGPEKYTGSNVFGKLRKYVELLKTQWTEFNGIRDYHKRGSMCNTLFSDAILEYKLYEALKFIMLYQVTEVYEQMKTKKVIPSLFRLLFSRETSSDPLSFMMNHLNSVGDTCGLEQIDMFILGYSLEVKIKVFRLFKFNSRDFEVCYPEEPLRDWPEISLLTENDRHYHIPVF
Outline: as §1

OTUB1 = OTUB1 (UniProt Q96FW1)
Outline: as §1

OTUD4 = target: T4, OTUD4 (UniProt Q01804)
T4 sequence (whole entry): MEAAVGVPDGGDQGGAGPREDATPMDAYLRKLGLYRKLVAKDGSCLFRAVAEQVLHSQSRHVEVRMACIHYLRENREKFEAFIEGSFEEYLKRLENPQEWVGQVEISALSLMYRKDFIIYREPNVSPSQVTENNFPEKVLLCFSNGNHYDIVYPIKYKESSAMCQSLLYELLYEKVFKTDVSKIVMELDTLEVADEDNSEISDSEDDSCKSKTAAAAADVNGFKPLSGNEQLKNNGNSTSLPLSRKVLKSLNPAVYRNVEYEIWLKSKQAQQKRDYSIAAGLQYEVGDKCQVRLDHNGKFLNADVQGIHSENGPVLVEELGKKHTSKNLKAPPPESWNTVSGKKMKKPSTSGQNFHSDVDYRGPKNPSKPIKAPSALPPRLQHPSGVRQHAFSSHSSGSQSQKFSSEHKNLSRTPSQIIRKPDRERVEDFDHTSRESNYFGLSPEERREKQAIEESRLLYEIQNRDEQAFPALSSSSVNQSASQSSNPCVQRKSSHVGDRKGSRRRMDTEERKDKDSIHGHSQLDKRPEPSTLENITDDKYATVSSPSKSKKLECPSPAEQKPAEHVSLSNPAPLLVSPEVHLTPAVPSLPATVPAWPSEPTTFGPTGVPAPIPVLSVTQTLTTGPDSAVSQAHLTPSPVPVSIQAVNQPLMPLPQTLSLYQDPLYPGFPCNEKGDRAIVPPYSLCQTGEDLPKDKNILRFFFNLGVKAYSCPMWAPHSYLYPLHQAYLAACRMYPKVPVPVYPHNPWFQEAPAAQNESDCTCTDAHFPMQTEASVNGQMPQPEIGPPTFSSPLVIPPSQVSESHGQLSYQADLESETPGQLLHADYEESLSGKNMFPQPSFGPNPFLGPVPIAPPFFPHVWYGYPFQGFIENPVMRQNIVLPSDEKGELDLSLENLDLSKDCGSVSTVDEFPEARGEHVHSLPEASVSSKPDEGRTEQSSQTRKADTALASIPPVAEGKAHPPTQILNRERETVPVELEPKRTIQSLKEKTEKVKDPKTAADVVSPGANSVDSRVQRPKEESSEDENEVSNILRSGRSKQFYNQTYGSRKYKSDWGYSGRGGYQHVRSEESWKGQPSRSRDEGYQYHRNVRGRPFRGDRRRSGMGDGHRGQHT
Outline: as §1

OTUD5 = target: T5, OTUD5 (UniProt Q96G74)
T5 sequence (whole entry): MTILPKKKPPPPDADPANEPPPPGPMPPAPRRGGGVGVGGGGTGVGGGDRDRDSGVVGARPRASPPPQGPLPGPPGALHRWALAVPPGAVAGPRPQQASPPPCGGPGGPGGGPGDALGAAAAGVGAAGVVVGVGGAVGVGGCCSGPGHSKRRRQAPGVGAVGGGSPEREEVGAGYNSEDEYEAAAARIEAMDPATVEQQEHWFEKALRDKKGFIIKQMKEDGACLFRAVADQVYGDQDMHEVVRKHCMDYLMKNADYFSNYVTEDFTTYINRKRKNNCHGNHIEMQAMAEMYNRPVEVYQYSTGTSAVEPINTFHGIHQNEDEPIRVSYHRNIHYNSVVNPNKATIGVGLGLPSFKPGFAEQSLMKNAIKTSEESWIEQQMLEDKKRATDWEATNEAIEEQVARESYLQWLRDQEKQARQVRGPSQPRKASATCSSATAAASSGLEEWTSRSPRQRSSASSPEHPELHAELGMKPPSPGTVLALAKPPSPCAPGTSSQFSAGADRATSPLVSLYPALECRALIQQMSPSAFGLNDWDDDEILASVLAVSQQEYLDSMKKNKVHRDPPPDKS
Outline: as §1

Measured: log2 ratio of Biotin-Ahx-Ub-VS probe labelling

Chain of EIF3H (O15372 whole entry): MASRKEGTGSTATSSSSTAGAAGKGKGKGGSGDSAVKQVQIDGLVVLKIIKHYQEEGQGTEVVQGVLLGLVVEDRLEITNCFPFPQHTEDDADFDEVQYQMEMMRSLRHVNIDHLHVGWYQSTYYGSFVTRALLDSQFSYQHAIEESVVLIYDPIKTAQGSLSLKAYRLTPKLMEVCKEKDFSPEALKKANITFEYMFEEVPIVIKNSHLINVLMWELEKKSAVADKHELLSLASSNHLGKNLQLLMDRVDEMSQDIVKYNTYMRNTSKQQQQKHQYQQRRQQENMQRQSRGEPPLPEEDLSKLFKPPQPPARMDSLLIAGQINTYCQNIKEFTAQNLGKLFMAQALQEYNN
Chain of EIF3F (O00303 whole entry): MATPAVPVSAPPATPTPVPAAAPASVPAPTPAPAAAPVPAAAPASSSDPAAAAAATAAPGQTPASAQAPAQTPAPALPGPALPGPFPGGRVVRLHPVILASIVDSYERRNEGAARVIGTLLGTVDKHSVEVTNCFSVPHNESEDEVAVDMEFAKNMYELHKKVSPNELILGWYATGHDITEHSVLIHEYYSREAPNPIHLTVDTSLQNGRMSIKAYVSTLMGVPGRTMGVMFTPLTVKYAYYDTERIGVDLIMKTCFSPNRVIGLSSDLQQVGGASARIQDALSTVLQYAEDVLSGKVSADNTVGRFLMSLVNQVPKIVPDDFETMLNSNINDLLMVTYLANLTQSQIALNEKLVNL
Chain of OTUB1 (Q96FW1 whole entry): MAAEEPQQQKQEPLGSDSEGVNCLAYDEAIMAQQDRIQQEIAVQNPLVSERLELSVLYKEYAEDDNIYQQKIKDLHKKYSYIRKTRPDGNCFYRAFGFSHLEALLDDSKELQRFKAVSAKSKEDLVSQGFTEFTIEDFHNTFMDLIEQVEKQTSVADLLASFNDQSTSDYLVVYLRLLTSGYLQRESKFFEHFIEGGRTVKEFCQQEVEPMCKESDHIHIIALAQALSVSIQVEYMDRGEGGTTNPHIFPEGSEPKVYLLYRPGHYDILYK
Chain of ATXN3 (P54252 whole entry): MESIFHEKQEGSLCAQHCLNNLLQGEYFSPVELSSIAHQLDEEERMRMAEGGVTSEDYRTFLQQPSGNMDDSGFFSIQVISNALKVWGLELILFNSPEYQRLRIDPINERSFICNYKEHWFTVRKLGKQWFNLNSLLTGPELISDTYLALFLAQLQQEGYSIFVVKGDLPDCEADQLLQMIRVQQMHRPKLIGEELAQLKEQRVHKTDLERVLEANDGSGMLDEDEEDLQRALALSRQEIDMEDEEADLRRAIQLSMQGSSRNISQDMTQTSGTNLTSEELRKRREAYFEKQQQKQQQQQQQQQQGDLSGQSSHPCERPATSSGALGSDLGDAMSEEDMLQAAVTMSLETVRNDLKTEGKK

Cl.O=C(CCl)N1CCc2ncncc2C1
inactive: ALG13 -0.17 | ATXN3 -0.297 | BAP1 -0.732 | EIF3F -0.328 | EIF3H -0.29 | FAM105A 0.0971 | OTUB1 -0.263 | OTUD4 -0.304 | OTUD5 -0.373
